Source: PubChem BioAssay
Shiga inhibitor: A qHTS for Small Molecule Inhibitors of Shiga Toxin. AID 2315, 2010. 290,000 compounds, 9.2% hits. inhibition, % at 38.7 µM. Vero cells, Shiga toxin protein synthesis inhibition reporter; in the data active = inhibition mostly above about 28%, no sharp cut-off; inactive = mostly below about 43%; note: 0% is about no effect
FMDV inh: High Throughput Screening for Foot and Mouth Disease Virus Antivirals; FMDV antiviral cell-based qHTS; Potency, µM (titrated, usually from 57.9 µM), without a hit: at the top dose activity change, negative = inhibition, most hits filed as inhibitors; 410,000 compounds, 1.2% hits; calls by dose curve; tested in HEK293T cells; note: read-out not given here; potency is the fitted concentration of half-maximal effect; % is set by controls: 0 for no effect and ±100 for the full control effect; nearly all actives have a fitted effect of over 45% in size
Cycloheximide cs: Cycloheximide Counterscreen for Small Molecule Inhibitors of Shiga Toxin. 300,000 compounds, 12% hits. max response, %. AID 2314, 2010. cell reporter, cycloheximide protein synthesis inhibition counterscreen; in the data active = max response mostly above about 13%, no sharp cut-off; inactive = mostly below about 14%; note: read at 38.3 µM for the half of the compounds with a filed dose; 0% is about no effect
Sm TGR block: qHTS Assay for the Inhibitors of Schistosoma Mansoni Peroxiredoxins | Schistosoma mansoni thioredoxin glutathione reductase (TGR), Q962Y6 | purified TGR, DTNB reduction, TNB absorbance 405 nm | Potency, µM (series often up to 114 µM), for the others: at the highest dose activity change, negative = inhibition, actives largely listed as inhibitors | 360,000 compounds, 3% hits; active = well fitted inhibition curve with a large enough effect; inconclusive = small, poorly fitted or top-dose-only effect; inactive = no such curve, though single readings can be large or run the other way; note: potency is the fitted concentration of half-maximal effect; % is set by controls: 0 for no effect and ±100 for the full control effect; nearly all actives have a fitted effect of over 60% in size
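Kinetic colorimetric format: TGR-catalysed, NADPH-driven DTNB reduction monitored via TNB absorbance. Enzyme dispensed at 20 nM; compound exposure 15 min at room temperature before reaction start.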
An asterisk follows results filed as active; ! = a repeat was not active. Shown are actives, neighbours in structure and some others; about 12% of the full set was active somewhere.

`Cc1cc(NC(=O)CN(C)S(=O)(=O)c2ccc3c(c2)CCC(=O)N3)ccc1Br` gave FMDV inh 14µM* and Sm TGR block 6%.
Clc1cccc(C2Nc3cccc4cccc(c34)N2)c1 was read as Shiga inhibitor -7, FMDV inh -2%, Cycloheximide cs 1 and Sm TGR block 3.2µM*.
Screening COc1ccc2cc(C#N)c(=O)oc2c1 returned Shiga inhibitor -4 and Cycloheximide cs -5.
COc1ccc(C)cc1NC(=O)c1ccc(NS(=O)(=O)c2cccs2)cc1 was read as Shiga inhibitor -7, FMDV inh 14%, Cycloheximide cs -4 and Sm TGR block -8%.
`CCC(C)c1ccc(NC(=S)Nc2ccc(OC)cc2C)cc1` (centres undefined) gave Shiga inhibitor 62*, FMDV inh 1%, Cycloheximide cs 30* and Sm TGR block -5%.
`Cc1ccc(C(=O)Nc2nc3ccccc3n2CCN2CCCC2)cc1` gave Shiga inhibitor 104*, FMDV inh -5%, Cycloheximide cs 38* and Sm TGR block -10%.
O=C(Nc1ccc(NC(=O)c2cccnc2)cc1)c1ccccc1 was read as Shiga inhibitor 17, FMDV inh -3%, Cycloheximide cs 1 and Sm TGR block -2%.
Screening CN1N=C(C(=O)N2CCc3c([nH]c4ccccc34)C2c2ccccc2Cl)CCC1=O (centres undefined) returned Shiga inhibitor 74*, FMDV inh 64%, Cycloheximide cs 43* and Sm TGR block -12%.
For NC(Cc1nc2ccccc2[nH]1)c1ccc(Cl)cc1 (centres undefined) the results were Shiga inhibitor 81*, FMDV inh 40%, Cycloheximide cs 45* and Sm TGR block 3%.
COc1cccc(CN2CCNC(=O)C2CC(=O)N(C)C2CCOCC2)c1 (centres undefined) was read as Shiga inhibitor -6, FMDV inh 1%, Cycloheximide cs 2 and Sm TGR block inconclusive.
For Cc1cc(NC(=O)CCOc2ccc(F)cc2)no1 the results were Shiga inhibitor 8, FMDV inh -10%, Cycloheximide cs 5 and Sm TGR block 0.71µM*.
For COc1ccc(Cc2noc(-c3ccc(C)cc3)n2)cc1 the results were Shiga inhibitor 72*, FMDV inh 18%, Cycloheximide cs 29* and Sm TGR block 11%.
CC(C)c1cc(Nc2cccc(O)c2)cc(C(C)C)c1O was read as Shiga inhibitor 10, Cycloheximide cs 10 and Sm TGR block 8.9µM*.
For Cc1ccc(C(=O)Oc2ccc3c(c2)ncn3C)cc1 the results were Shiga inhibitor 99*, Cycloheximide cs 49* and Sm TGR block 15%.
`COc1ccc(NS(=O)(=O)c2ccc(N3CCOCC3)c(NC(=O)C(C)C)c2)cc1` gave Shiga inhibitor 25, FMDV inh -3%, Cycloheximide cs -2 and Sm TGR block 22%.
For CN(C)C(=O)c1ccc(-c2cncnc2N2CCNCC2)cc1 the results were FMDV inh -2%.
`CCCN(CC1CCCO1)C(=O)CCc1nnc(CCc2ccc(OC)cc2)o1` (centres undefined) gave Shiga inhibitor 16, FMDV inh -9%, Cycloheximide cs 27* and Sm TGR block 0%.
CCN1CCN(C(c2ccccc2)c2c(O)cc(C)n(Cc3ccco3)c2=O)CC1 (centres undefined) was read as FMDV inh -10% and Sm TGR block 4.5µM*.
Cc1ccc(NC(=O)c2cc(-c3cccc(O)c3)on2)cc1C was read as Shiga inhibitor 78*, FMDV inh 36%, Cycloheximide cs 47* and Sm TGR block -28%.
`CCOC(=O)/C=C/C(=O)Nc1cc(S(=O)(=O)Nc2ccc(OC)cc2)ccc1N1CCOCC1` gave FMDV inh 32µM* and Sm TGR block 32µM*.
Screening CCOc1ccccc1NC1c2ccccc2C(=O)N1c1ccc(C)cn1 (centres undefined) returned Shiga inhibitor -3, FMDV inh 0%, Cycloheximide cs 7 and Sm TGR block -29%.
`CCc1ccc2nc3nc(C)cc(C)c3c(N)c2c1` gave Shiga inhibitor 91*, Cycloheximide cs 20* and Sm TGR block 3%.
`CC(CC(=O)NCc1ccc(Cl)cc1)CC1=NS(=O)(=O)c2ccccc2N1` (centres undefined) gave FMDV inh 7% and Sm TGR block 1%.
O=C(Nc1ccc(F)cc1)Nc1ccc(S(=O)(=O)N2CCCC2)cc1 was read as FMDV inh 6% and Sm TGR block -12%.
For O=S(=O)(N/N=C/c1ccccc1OCc1ccc(Cl)cc1)c1ccccc1 the results were Shiga inhibitor active, FMDV inh 62%, Cycloheximide cs 23* and Sm TGR block 6%.
Cc1nn2c(=O)cc(COC(=O)Cc3ccccc3)nc2s1 was read as FMDV inh -7% and Sm TGR block 4%.
Screening COCCNc1oc(/C=C/c2ccc(F)cc2)nc1C#N returned FMDV inh 24% and Sm TGR block -4%.
`CC(C)C(=O)Nc1cccc(NC(=S)NC(=O)c2ccc3c(c2)OCO3)c1` gave Shiga inhibitor -20, FMDV inh 46%, Cycloheximide cs -3 and Sm TGR block -24%.
For Oc1c(Br)cc(Br)c(/C=N/n2c(-c3ccccc3)n[nH]c2=S)c1Br the results were Shiga inhibitor -11, FMDV inh -21%, Cycloheximide cs 0 and Sm TGR block inconclusive.
For O=C(NC(=S)Nc1cc(C(F)(F)F)ccc1N1CCOCC1)c1ccco1 the results were Shiga inhibitor -6, FMDV inh -28%, Cycloheximide cs -2 and Sm TGR block 11µM*.
COc1cc(OC)c2ccc(=O)oc2c1C(CC(=O)N1CCCC1)c1ccc(N(C)C)cc1 (centres undefined) was read as Shiga inhibitor 30, FMDV inh 8%, Cycloheximide cs 22*! and Sm TGR block -10%.
Cc1ccc(NC(=O)c2cc(S(=O)(=O)NC3CCCCC3)ccc2F)cc1Cl was read as FMDV inh 15% and Sm TGR block 8%.
CC(=O)c1ccc(NC(=O)CSc2nnc3ccc(-c4ccc(Br)cc4)nn23)cc1 was read as FMDV inh -6% and Sm TGR block 1%.
COc1ccc(OCC#CCN2CCCCCC2)cc1 was read as Shiga inhibitor 30, FMDV inh 12%, Cycloheximide cs 12* and Sm TGR block inconclusive.
CCCS(=O)(=O)NCCc1csc(-c2ccc(OC)c(OC)c2)n1 was read as Shiga inhibitor -7, FMDV inh -23%, Cycloheximide cs -3 and Sm TGR block 8%.
`O=[N+]([O-])c1ccc(O)c(C=Nc2ccc3c(c2)OCO3)c1` gave Shiga inhibitor 16*, FMDV inh 21%, Cycloheximide cs 24* and Sm TGR block 0%.
Cc1cc(Cl)c(S(=O)(=O)N/N=C/c2ccc3c(c2)OCO3)c(Cl)c1 was read as Shiga inhibitor 54*, FMDV inh 77%, Cycloheximide cs 41* and Sm TGR block 6%.
